Experimental data published in article PMC5515408, “Sequence-specific DNA binding by MYC/MAX to low-affinity non-E-box motifs”.
The full ranking holds about 5,000 sequences; the median of “log2 normalized fluorescence” is about 0.089, and the highest 2% start at about 0.81. For the sample, the highest values were picked, then their nearest neighbours and some sequences at random.

These sequences were tested against MYC (p64);MAX (p21), in MYC:MAX (human;human, UniProt P01106-1;P61244-2 1-439;1-151, |) (assay: protein-binding microarray (anti-MAX antibody); PBM: 15 mM Tris-HCl pH 7.5, 100 mM KCl, 0.075% NP40, 7.5 mM beta-mercaptoethanol, 375 ng/ul BSA, 8 ng/ul poly(dA-dT):(dA-dT), 550 ng complex, 60 min, room tempe; high values mean tight binding). Conditions: protein: recombinant;recombinant; tags: 6xHis;6xHis; copies: 1;1; label: 3' end of printed strand (linker) attached to glass slide; dsDNA, one strand shown.
Chain of MYC (p64);MAX (p21), in MYC:MAX (P01106 16-454, chain 1 of 2): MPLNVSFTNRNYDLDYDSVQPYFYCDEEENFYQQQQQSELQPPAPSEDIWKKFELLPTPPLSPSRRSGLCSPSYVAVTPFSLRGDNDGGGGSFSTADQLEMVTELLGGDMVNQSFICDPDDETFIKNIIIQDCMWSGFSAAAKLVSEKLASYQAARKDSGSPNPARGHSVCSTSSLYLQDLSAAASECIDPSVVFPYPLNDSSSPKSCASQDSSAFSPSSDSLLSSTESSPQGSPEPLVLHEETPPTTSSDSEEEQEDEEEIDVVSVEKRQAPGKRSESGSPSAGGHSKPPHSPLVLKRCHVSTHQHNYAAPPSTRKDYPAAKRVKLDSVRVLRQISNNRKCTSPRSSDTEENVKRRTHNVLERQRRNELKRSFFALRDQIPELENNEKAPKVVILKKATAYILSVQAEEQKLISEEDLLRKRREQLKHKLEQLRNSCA
Chain of MYC (p64);MAX (p21), in MYC:MAX (P61244 other isoform, or with tags, fused parts or gaps |, chain 2 of 2): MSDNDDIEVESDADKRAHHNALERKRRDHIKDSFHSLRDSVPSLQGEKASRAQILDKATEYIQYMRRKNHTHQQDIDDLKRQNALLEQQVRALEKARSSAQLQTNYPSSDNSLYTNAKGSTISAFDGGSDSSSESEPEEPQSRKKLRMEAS
Method in brief: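 For each of ~5000 unique double-stranded 12-nt sequences, spotted in triplicate on a custom Agilent glass array, binding of His-tagged human MYC:MAX or MAX:MAX dimers is reported as log2 normalized fluorescence. The dimers (550 ng, E. coli-expressed) were incubated for 60 min at room temperature in Tris-KCl buffer, pH 7.5, with NP40, BSA and poly(dA-dT) competitor. Detection used anti-MAX and secondary antibodies with a 543 nm scan.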

Sequence | binding signal
CCGGCTGAACGCTAGTATTAATAGCTAAGATTACTATATCGACG | 0.178 log2 normalized fluorescence
CCGGCTGAAATCGCGTATTAATAGCTAAGATTACTATATCGACG | 0.18 log2 normalized fluorescence
CCGGCATCCACGTGGTATTAATAGCTAAGATTACTATATCGACG | 0.471 log2 normalized fluorescence
CCGGCTGAGTGATCGTATTAATAGCTAAGATTACTATATCGACG | 0.194 log2 normalized fluorescence
CCGGCTGAACGCGTGTATTAATAGCTAAGATTACTATATCGACG | 0.587 log2 normalized fluorescence
CCGGCCGACACGCGGTTTTAATAGCTAAGATTACTATATCGACG | 0.82 log2 normalized fluorescence
CCGGCTGACGCGTGATATTAATAGCTAAGATTACTATATCGACG | 0.675 log2 normalized fluorescence
CCGGCTGAAAAGCGGTATTAATAGCTAAGATTACTATATCGACG | 0.0993 log2 normalized fluorescence
CCGGCCCTCACGTGGTATTAATAGCTAAGATTACTATATCGACG | 0.828 log2 normalized fluorescence
CCGGCAAATACGTGGTATTAATAGCTAAGATTACTATATCGACG | 0.556 log2 normalized fluorescence
CCGGCTGACACGTGCTATTAATAGCTAAGATTACTATATCGACG | 0.869 log2 normalized fluorescence
CCGGCTGACGCTTTGTATTAATAGCTAAGATTACTATATCGACG | 0.148 log2 normalized fluorescence
CCGGCTGAGGCCCCGTATTAATAGCTAAGATTACTATATCGACG | 0.00137 log2 normalized fluorescence
CCGGCTGATACAGTGTATTAATAGCTAAGATTACTATATCGACG | 0.0568 log2 normalized fluorescence
CCGGCTAACACGTGGTATTAATAGCTAAGATTACTATATCGACG | 0.946 log2 normalized fluorescence
CCGGCCGACACGTGGGCTTAATAGCTAAGATTACTATATCGACG | 0.893 log2 normalized fluorescence
CCGGCTTGCACGTGGTTTTAATAGCTAAGATTACTATATCGACG | 0.716 log2 normalized fluorescence
CCGGCTGACACGTGGAATTAATAGCTAAGATTACTATATCGACG | 0.698 log2 normalized fluorescence
CCGGCTGACTACATGTATTAATAGCTAAGATTACTATATCGACG | 0.419 log2 normalized fluorescence

Sequence | binding signal
CCGGCTGACACGTGCCTTTAATAGCTAAGATTACTATATCGACG | 0.722 log2 normalized fluorescence
CCGGCTGACACGTTGCATTAATAGCTAAGATTACTATATCGACG | 0.792 log2 normalized fluorescence
CCGGCCCGCACGTGGTATTAATAGCTAAGATTACTATATCGACG | 0.749 log2 normalized fluorescence
CCGGCTGACCGCGGGTATTAATAGCTAAGATTACTATATCGACG | 0.33 log2 normalized fluorescence
CCGGCTTAATCGTGGTATTAATAGCTAAGATTACTATATCGACG | 0.374 log2 normalized fluorescence
CCGGCTGCCACGTGCTTTTAATAGCTAAGATTACTATATCGACG | 0.652 log2 normalized fluorescence
CCGGCTGACCTGACGTATTAATAGCTAAGATTACTATATCGACG | 0.202 log2 normalized fluorescence
CCGGCCGACACGTGCTTTTAATAGCTAAGATTACTATATCGACG | 0.852 log2 normalized fluorescence
CCGGCCACCACGTGGTATTAATAGCTAAGATTACTATATCGACG | 0.975 log2 normalized fluorescence
CCGGCCAACACGTGGTATTAATAGCTAAGATTACTATATCGACG | 0.937 log2 normalized fluorescence
CCGGCCGCGACGTGGTATTAATAGCTAAGATTACTATATCGACG | 0.471 log2 normalized fluorescence
CCGGCTGACAGCAAGTATTAATAGCTAAGATTACTATATCGACG | 0.286 log2 normalized fluorescence
CCGGCGGACGCGTGGTATTAATAGCTAAGATTACTATATCGACG | 0.64 log2 normalized fluorescence
CCGGCTGACCTGTTGTATTAATAGCTAAGATTACTATATCGACG | 0.216 log2 normalized fluorescence
CCGGCTGGGTCGTGGTATTAATAGCTAAGATTACTATATCGACG | 0.0754 log2 normalized fluorescence
CCGGCTGAAGGATGGTATTAATAGCTAAGATTACTATATCGACG | 0.0538 log2 normalized fluorescence
CCGGCTGCCACGTCGTATTAATAGCTAAGATTACTATATCGACG | 0.37 log2 normalized fluorescence
CCGGCTGATGAGGTGTATTAATAGCTAAGATTACTATATCGACG | -0.000883 log2 normalized fluorescence
CCGGCTGACGGCAGGTATTAATAGCTAAGATTACTATATCGACG | -0.00507 log2 normalized fluorescence

Sequence | binding signal
CCGGCTGACACGTCATGTTAATAGCTAAGATTACTATATCGACG | 0.5 log2 normalized fluorescence
CCGGCAGACACGTGGTCTTAATAGCTAAGATTACTATATCGACG | 0.904 log2 normalized fluorescence
CCGGCTGACACGTGATCTTAATAGCTAAGATTACTATATCGACG | 0.744 log2 normalized fluorescence
CCGGCTGCCACGTGGAATTAATAGCTAAGATTACTATATCGACG | 0.873 log2 normalized fluorescence
CCGGCTGACACGTGATATTAATAGCTAAGATTACTATATCGACG | 0.522 log2 normalized fluorescence
CCGGCAGACACGCGATATTAATAGCTAAGATTACTATATCGACG | 0.437 log2 normalized fluorescence
CCGGCTATAACGTGGTATTAATAGCTAAGATTACTATATCGACG | 0.627 log2 normalized fluorescence
CCGGCTGACACGTGCTCTTAATAGCTAAGATTACTATATCGACG | 0.813 log2 normalized fluorescence
CCGGCGATCACGTGGTATTAATAGCTAAGATTACTATATCGACG | 0.946 log2 normalized fluorescence
CCGGCTCCCACGTGGTATTAATAGCTAAGATTACTATATCGACG | 0.763 log2 normalized fluorescence
CCGGCAAGTTTAAGCCGTTAATAGCTAAGATTACTATATCGACG | 0.00903 log2 normalized fluorescence
CCGGCTGACACGTGCAATTAATAGCTAAGATTACTATATCGACG | 0.779 log2 normalized fluorescence
CCGGCTGATGGGCAGTATTAATAGCTAAGATTACTATATCGACG | 0.0215 log2 normalized fluorescence
CCGGCTGACACGTGACATTAATAGCTAAGATTACTATATCGACG | 0.756 log2 normalized fluorescence
CCGGCTGACACTTTGTATTAATAGCTAAGATTACTATATCGACG | 0.302 log2 normalized fluorescence
CCGGCTGACACGAGGTATTAATAGCTAAGATTACTATATCGACG | 0.625 log2 normalized fluorescence
CCGGCTGAGCATATGTATTAATAGCTAAGATTACTATATCGACG | 0.395 log2 normalized fluorescence
CCGGCTGTCACGTGGAATTAATAGCTAAGATTACTATATCGACG | 0.766 log2 normalized fluorescence
CCGGCTGACCTCCCGTATTAATAGCTAAGATTACTATATCGACG | 0.167 log2 normalized fluorescence
